# SMN2 splice up = increases expression of the SMN2 splice variant; HEK293 SMN2-luciferase splicing reporter, luminescence, 30-36 h; Potency, µM (titrated, usually from 46.1 µM), inactives show top-dose activity change, positive = activation, usual class: activators; 210,000 tested, 2.8% active; further: % of control where 0% means no effect; nearly all actives have a fitted effect of over 55% in size
#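 HEK293 cells carry an SMN2 minigene-luciferase reporter in which exon 7 inclusion puts luciferase in frame. Cells were seeded at 2000 cells/well, attached for 10-12 hours, then exposed to compounds for 30-36 hours at 37C before ONE-Glo luminescence.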
# ELG1 genotoxic = genotoxicity induction in ELG1-luciferase HEK293T cells. AID 504466. Potency, µM (top dose mostly 46 µM), without a hit: top-dose activity change, positive = activation, most hits filed as activators. 330,000 tested, 1.3% active. HEK293T ELG1-luciferase reporter, luminescence, 16 h; further: % of control where 0% means no effect; nearly all actives have a fitted effect of over 60% in size
#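 Genotoxic stress is detected as increased luminescence from luciferase-tagged ELG1 in HEK293T cells, measured with ONE-Glo after a 16 hr treatment at 37 °C.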
# Rab9 prom act = Rab9 promoter activation. Huh7 Rab9 promoter-luciferase reporter, luminescence, 24 h. Potency, µM (top dose mostly 9.22 µM), for inactives: at the top dose activation, negative = inhibition, usual class: activators. 320,000 tested, 2.8% active; further: % of control where 0% means no effect; nearly all actives have a fitted effect of over 60% in size
#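 Quantitative HTS format; Huh7 Rab9-luciferase reporter cells (1500/well) receive compound 2 h post-plating, incubate 24 h at 37 °C, then get luciferase reagent for 10 min before luminescence reading.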
# ELG1 repair inh = inhibitors of ELG1-dependent DNA repair in HEK293T cells. HEK293T ELG1-luciferase reporter, luminescence, 16 h; DNA damage induced by 5-fluorouridine. 330,000 tested, 2.3% active. Potency, µM (highest dose often 46.1 µM), inactives show top-dose activity change, negative = inhibition, actives largely listed as inhibitors; further: on the % scale 0 is the no-effect control and ±100 the full control effect; nearly all actives have a fitted effect of over 55% in size
#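 5-Fluorouridine DNA damage + compound/DMSO, 2,000 cells/well, 16 h, 37 °C/5% CO2. ONE-Glo, 30 min RT, luminescence. Readout = decrease in reporter signal.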
# NPC1 prom act = activators of NPC1 promoter | AID 485313 | Potency, µM (doses to about 9.22 µM), for inactives: top-dose activation, usual class: activators | 320,000 tested, 2.4% active | Huh7 NPC1 promoter luciferase reporter, 24 h; further: % of control where 0% means no effect; nearly all actives have a fitted effect of over 60% in size
#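 NPC1 promoter–luciferase Huh7 cells; 24 h compound; luminescence.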
# FLuc modulator = counter-screen for miR-21 project: firefly luciferase inhibitors or activators; purified FLuc, Km substrates, luminescence inhibition; Potency, µM (top dose mostly 57.5 µM), inactives show at the highest dose activity change, negative = inhibition, hits mostly inhibitors; 360,000 tested, 6.9% active; AID 588342; P08659;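 further: plate controls were vehicle for no effect and reference inhibitor for full effect; nearly all actives have a fitted effect of over 55% in size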
# Target sequence (P08659 whole entry, looked up): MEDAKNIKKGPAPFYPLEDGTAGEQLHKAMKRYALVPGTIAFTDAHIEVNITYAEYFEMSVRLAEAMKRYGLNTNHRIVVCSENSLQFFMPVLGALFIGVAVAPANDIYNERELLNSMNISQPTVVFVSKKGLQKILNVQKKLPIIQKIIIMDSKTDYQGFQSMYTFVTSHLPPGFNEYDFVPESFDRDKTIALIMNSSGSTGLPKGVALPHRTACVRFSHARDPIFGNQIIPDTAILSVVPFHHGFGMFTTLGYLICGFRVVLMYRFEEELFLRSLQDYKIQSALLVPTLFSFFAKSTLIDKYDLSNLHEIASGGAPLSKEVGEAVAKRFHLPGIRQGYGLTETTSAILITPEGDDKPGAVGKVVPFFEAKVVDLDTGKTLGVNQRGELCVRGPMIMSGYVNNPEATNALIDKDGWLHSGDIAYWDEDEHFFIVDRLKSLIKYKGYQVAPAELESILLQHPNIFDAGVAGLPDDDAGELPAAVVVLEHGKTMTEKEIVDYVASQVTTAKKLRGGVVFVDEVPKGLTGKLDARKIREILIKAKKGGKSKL
#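 Biochemical qHTS of compounds, final roughly 60 µM downward over six points, against 10 nM purified firefly luciferase using Km concentrations of substrates (10 uM D-luciferin, 10 uM ATP) in Tris acetate pH 7.5 buffer; luminescence output.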
# The depositor's hits bear a star; ? = inconclusive; / = not tested or not shown; [ ] = dose if it differs, or a comment. Shown are actives, neighbours in structure and some others; about 9.4% of the full set was active somewhere. The call rests on the fitted dose curve; in most records, active means well fitted curve in the direction sought with a large enough effect; inconclusive means small, poorly fitted or top-dose-only effect, or another doubt; inactive means no such curve, though single readings can be large; an effect the other way counts as inactive or inconclusive. Potency means the concentration at half of the fitted maximal effect.
SMILES,SMN2 splice up,ELG1 genotoxic,Rab9 prom act,ELG1 repair inh,NPC1 prom act,FLuc modulator
Cc1ccc(C)c(N2CCN(C(=O)CN3C(=O)COc4ccc(S(=O)(=O)N5CCOCC5)cc43)CC2)c1,-13%,/,/,/,/,1%
CC1CC(C)(C)Nc2ccc(OC(=O)c3ccco3)cc21 (centres undefined),/,19%,?,?,0%,6.7µM*
COc1ccc(C(=O)Cn2nnc(-c3ccccc3NC(=O)C3CC3)n2)cc1,-17%,-4%,4%,-3%,-2%,-1%
Cc1ccc2c(c1)c(=O)c(S(=O)(=O)c1ccc(C)c(C)c1)cn2CC(=O)Nc1ccccc1,-2%,/,/,/,/,0%
Cc1ccc(N=Cc2c(C)[nH]n(-c3nc4ccccc4[nH]3)c2=O)cc1,-8%,2%,?,27%,?,6.7µM*
COc1ccc(C(=O)N/N=C/c2c(CO)cnc(C)c2O)cc1,-73%,-10%,0%,13µM*,1%,21µM*
O=c1c2oc3ccccc3c2n(Cc2cccc(C(F)(F)F)c2)c(=O)n1Cc1ccc2c(c1)OCO2,/,/,/,/,/,-1%
COc1cc(/C=N/NC(=S)NCc2ccco2)cc(OC)c1OC,35µM*,32%,-3%,-24%,-1%,0%
COc1ccc(-c2nc(SCC(=O)NCCc3ccccc3)n[nH]2)cc1,/,/,/,/,/,17µM*
CSCC[C@@H](C(=O)NCCCCCCCCCCC(=O)N1CCN(C(=O)OC(C)(C)C)CC1)n1cc(CCO)nn1,/,-30%,-3%,18µM*,-6%,-2%
CCOc1ccccc1-c1noc(CCCC(=O)Nc2cccc(C(F)(F)F)c2)n1,-20%,/,/,/,/,-13%
COc1ccc(/C=N/NC(=O)Nc2nonc2N)cc1,10µM*,?,25%,?,14%,?
Cc1cccc(Nc2nnc(SCC(=O)Nc3cccnc3Cl)s2)c1,-2%,5%,11%,-8%,5%,6µM*
Fc1ccc(/C=N/Nc2ncnc3nc[nH]c23)cc1F,?,21µM*,28%,?,30%,?
Cc1ccc(N/N=C(\C#N)C(N)=S)cc1C,-2%,-5%,1%,?,5%,?
CS(=O)(=O)c1ccc2nc(NC(=O)c3ccccc3Br)sc2c1,/,?,?,?,2.8µM*,9.5µM*
COc1ccc(C(=O)Oc2c(Sc3ccc(Cl)cc3)c(C)nn2C(C)(C)C)cc1OC,-1%,/,/,/,/,2%
CC[C@H](C)[C@@H](NC(=O)O[C@@H]1Cc2cc(Br)ccc2O[C@H]1c1cccc(OC)c1)C(=O)OC,4%,/,/,/,/,/
COc1ccc(/C=N/NC(=O)c2cccc(COCC(F)(F)C(F)F)c2)cc1,11%,0%,3%,0%,-1%,5.4µM*
O=C(NCCCN1CCOCC1)c1cc(-c2cccs2)on1,-11%,?,?,?,28%,-9%
Cc1nc2ccc(-c3nc4ccccc4o3)cc2[nH]1,?,?,0.45µM*,?,0.71µM*,2.4µM*
O=C(CCNS(=O)(=O)c1cccc2nsnc12)Nc1ccc2c(c1)OCCO2,5%,7%,-2%,17%,1%,?
Cc1ccc(C)c(N2CCN(S(=O)(=O)c3cc(C(=O)Nc4ccc(Oc5ccccc5)cc4)ccc3F)CC2)c1,/,/,/,/,/,-7%
Cc1[nH]n(-c2ccc(Cl)cc2)c(=O)c1/C=N/c1nnc(-c2ccccc2)s1,19%,6%,0%,?,-2%,19µM*
O=C(Cn1c(=O)n(Cc2nc(-c3ccccc3)no2)c(=O)c2cc3c(cc21)OCO3)Nc1ccc(Cl)cc1,/,/,/,/,/,4%
SMILES,SMN2 splice up,ELG1 genotoxic,Rab9 prom act,ELG1 repair inh,NPC1 prom act,FLuc modulator
CC1CCCN(C(=O)CNC(=O)c2cccs2)C1 (centres undefined),/,22%,?,?,4µM*,?
COc1ccc(OCc2cc(C(=O)NCc3nc(C)cs3)no2)c(Cl)c1,/,?,?,?,?,13µM*
c1csc(C2=NNC(=NC3CCCCC3)SC2)c1,13µM*,?,1µM*,?,1.3µM*,4.8µM*
Cc1c2cnn(-c3ccccc3)c(=O)c2c(C)n1CC(=O)NCCc1ccc(Cl)cc1,9%,/,/,/,/,4%
O=c1nc2ccccc2c2n1CC(CN1CCN(c3ccccc3)CC1)N2 (centres undefined),-5%,/,/,/,/,/
Cc1nc2cc(-c3ccc(Cl)cc3)nn2c(NCCN(C)C)c1C,/,?,24%,?,?,13µM*
Cc1nc(NC(=O)C2CC2)sc1C(=O)Nc1ccccc1,/,3%,4%,-7%,1%,-15%
COc1ccc(C#Cc2ccc3c(c2)c(=O)c2ccccc2n3C)cc1,/,-3%,15%,19%,16%,12µM*
CC(C)CC(=O)NC(=S)Nc1sc2c(c1C(N)=O)CCC2,17%,?,?,?,?,?
COc1ccc2ccccc2c1/C=N/Nc1cccc(C(=O)O)c1,/,?,0.89µM*,?,1.1µM*,8.5µM*
CCOc1ccc(NC(=O)Cn2nnc(-c3nc(-c4ccncc4)no3)c2N)cc1,/,/,/,/,/,-7%
CC(=O)Nc1ccc(C(=O)COC(=O)C2CC2C)c(F)c1 (centres undefined),/,?,1.4µM*,?,1.4µM*,2.1µM*
O=C(CSc1ncc(-c2ccccc2)[nH]1)Nc1ccc(Cl)cc1,-18%,/,/,/,/,?
CCn1cc2nc(SCC(=O)Nc3cc(OC)cc(OC)c3)n(Cc3ccc(Cl)cc3)c(=O)c2n1,-4%,/,/,/,/,-2%
O=C(NC1(C(F)(F)F)C(=O)Nc2c1c(=O)[nH]c(=O)n2-c1ccc(Cl)cc1)c1ccccc1F (centres undefined),/,/,/,/,/,5%
CCOC(=O)CNC(=O)c1cc2c(=O)oc3ccccc3c2s1,10%,/,/,/,/,2%
C/C(=N/NC(=O)c1cc(C)[nH]n1)c1ccco1,/,?,4µM*,?,?,21µM*
COc1cccc(CNC(=O)CSc2ncc3c(n2)-c2cc(Cl)ccc2N(C)S3(=O)=O)c1,/,/,/,/,/,0%
CCOC(=O)c1cc(-c2ccccc2)n(-c2cccc(C(=O)Nc3cccc(C)c3)c2)c1C,/,/,/,/,/,-3%
CCOc1cc(/C=N/Nc2nn3cnnc3c3ccccc23)ccc1O,/,8%,18%,?,25%,5.4µM*
c1ccc2nc3c(nc2c1)OCC1CCCCN31 (centres undefined),/,?,2.5µM*,?,4.5µM*,3.8µM*
O=C(SCc1cccc2ccccc12)c1ccc(Cl)cc1,-5%[9.22 µM],/,/,/,/,/
CCOC(=O)c1nc(Nc2ccc(N3CCC(C)CC3)cc2)c2ccccc2n1,/,-11%,-2%,5.8µM*,-2%,-18%
O=[N+]([O-])c1ccc(CSc2nc3ccccc3[nH]2)cc1,16µM*,?,2.2µM*,?,4µM*,6µM*
COc1ccc(OC2CCN(S(=O)(=O)c3ccc(C(C)=O)cc3)CC2)cc1,/,-7%,5%,21µM*,-8%,2%
Clc1ccc(-n2ncc3c(NCc4cccs4)ncnc32)cc1,-57%,-5%,5%,-5%,3%,4%
O=C(Nc1ccc2c(c1)OCO2)c1cc(-c2ccccc2Cl)on1,/,9.2µM*,1.6µM*,?,2.5µM*,5.4µM*
